# What was measured:
# [1] = biological target: Mast/stem cell growth factor receptor Kit (Homo sapiens) (UniProt P10721); details: at 1 µM
# [2] = tested on: Mast/stem cell growth factor receptor Kit (Homo sapiens), P10721 [D816V]; details: at 0.1 µM
# [3] = tested on: Mast/stem cell growth factor receptor Kit (Homo sapiens), P10721 [D816V]; details: at 1 µM
# [4] = tested on: Mast/stem cell growth factor receptor Kit (Homo sapiens), P10721 [T670I]; details: at 0.1 µM
# [5] = tested on: Mast/stem cell growth factor receptor Kit (Homo sapiens), P10721 [T670I]; details: at 1 µM
# [6] = tested on: Mast/stem cell growth factor receptor Kit (Homo sapiens), P10721 [V560G]; details: at 0.1 µM
# Mast/stem cell growth factor receptor Kit (Homo sapiens), P10721 [V560G], sequence (P10721 whole entry V560G): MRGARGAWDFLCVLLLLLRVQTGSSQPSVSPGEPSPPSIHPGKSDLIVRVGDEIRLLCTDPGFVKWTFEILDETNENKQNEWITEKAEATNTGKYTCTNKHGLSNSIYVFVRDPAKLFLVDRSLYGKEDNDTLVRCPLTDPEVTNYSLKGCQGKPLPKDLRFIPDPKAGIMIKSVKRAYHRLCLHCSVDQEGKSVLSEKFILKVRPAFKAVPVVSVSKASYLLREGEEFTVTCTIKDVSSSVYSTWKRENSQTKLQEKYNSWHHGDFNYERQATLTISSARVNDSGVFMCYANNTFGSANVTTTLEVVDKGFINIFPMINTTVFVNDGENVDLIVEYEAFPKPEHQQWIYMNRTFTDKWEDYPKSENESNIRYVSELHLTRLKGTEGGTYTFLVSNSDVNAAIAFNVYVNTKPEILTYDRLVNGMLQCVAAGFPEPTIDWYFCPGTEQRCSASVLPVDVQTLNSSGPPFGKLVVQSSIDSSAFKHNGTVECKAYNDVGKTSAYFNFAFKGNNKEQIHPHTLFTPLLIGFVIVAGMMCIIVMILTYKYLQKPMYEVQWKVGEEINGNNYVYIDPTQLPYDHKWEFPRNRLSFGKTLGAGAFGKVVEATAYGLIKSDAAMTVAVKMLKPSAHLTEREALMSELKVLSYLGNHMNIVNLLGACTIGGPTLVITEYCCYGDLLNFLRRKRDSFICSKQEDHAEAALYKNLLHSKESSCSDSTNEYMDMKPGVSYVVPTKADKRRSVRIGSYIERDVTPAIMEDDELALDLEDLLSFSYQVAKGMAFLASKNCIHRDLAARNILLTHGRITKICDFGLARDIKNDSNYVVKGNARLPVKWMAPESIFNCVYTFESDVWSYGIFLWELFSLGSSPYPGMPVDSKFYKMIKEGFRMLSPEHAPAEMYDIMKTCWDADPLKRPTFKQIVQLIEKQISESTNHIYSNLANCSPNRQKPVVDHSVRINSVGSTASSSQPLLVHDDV
# [7] = tested on: Mast/stem cell growth factor receptor Kit (Homo sapiens), P10721 [V560G]; details: at 1 µM
# [8] = biological target: Tyrosine-protein kinase Lck (Homo sapiens) (UniProt P06239); details: at 0.1 µM
# Tyrosine-protein kinase Lck (Homo sapiens), sequence (P06239 2-509 limits assumed): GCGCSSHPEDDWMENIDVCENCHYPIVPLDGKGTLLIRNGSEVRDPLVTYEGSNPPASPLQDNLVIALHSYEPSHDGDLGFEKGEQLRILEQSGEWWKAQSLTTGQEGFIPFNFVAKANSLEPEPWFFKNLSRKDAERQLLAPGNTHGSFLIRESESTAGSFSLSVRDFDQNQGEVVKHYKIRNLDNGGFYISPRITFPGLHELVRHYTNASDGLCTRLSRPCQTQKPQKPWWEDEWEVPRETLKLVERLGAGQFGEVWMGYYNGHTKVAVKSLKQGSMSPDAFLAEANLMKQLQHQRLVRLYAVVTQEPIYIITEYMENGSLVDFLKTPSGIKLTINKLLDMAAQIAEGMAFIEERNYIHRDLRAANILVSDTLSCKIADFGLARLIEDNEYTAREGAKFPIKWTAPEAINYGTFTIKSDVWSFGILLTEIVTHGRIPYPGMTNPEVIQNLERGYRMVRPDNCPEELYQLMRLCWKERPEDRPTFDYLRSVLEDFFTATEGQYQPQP
# [9] = biological target: Tyrosine-protein kinase Lck (Homo sapiens) (UniProt P06239); details: at 1 µM
# [10] = biological target: Leukocyte tyrosine kinase receptor (Homo sapiens) (UniProt P29376); details: at 0.1 µM
# Leukocyte tyrosine kinase receptor (Homo sapiens), sequence (P29376 whole entry): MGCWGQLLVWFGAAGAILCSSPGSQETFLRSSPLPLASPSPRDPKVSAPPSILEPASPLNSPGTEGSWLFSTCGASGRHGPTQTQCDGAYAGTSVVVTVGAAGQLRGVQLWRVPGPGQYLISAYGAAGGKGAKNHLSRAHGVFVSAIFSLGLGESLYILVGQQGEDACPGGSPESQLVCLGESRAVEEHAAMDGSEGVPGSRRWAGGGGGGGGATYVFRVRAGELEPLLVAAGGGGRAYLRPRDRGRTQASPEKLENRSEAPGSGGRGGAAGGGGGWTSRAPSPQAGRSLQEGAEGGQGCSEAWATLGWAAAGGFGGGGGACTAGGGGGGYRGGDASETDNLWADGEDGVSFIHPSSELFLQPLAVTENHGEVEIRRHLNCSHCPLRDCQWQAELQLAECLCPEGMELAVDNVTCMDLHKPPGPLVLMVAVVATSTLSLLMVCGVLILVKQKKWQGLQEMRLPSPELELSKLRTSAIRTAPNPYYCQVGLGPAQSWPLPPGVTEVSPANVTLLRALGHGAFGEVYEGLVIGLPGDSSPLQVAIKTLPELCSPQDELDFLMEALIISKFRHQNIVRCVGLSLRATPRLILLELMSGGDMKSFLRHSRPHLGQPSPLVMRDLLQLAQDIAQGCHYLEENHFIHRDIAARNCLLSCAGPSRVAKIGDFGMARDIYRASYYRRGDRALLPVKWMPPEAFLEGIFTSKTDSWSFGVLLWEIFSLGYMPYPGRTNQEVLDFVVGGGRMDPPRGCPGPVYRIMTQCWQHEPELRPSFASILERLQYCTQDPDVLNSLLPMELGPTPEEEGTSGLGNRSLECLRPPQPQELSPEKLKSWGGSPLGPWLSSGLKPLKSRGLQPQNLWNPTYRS
# Mast/stem cell growth factor receptor Kit (Homo sapiens), P10721 [T670I], sequence (P10721 whole entry T670I): as the sequence (P10721 whole entry V560G) above, with G560V, T670I counted along it
# Mast/stem cell growth factor receptor Kit (Homo sapiens), P10721 [D816V], sequence (P10721 whole entry D816V): as the sequence (P10721 whole entry V560G) above, with G560V, D816V counted along it
# Mast/stem cell growth factor receptor Kit (Homo sapiens), sequence (P10721 whole entry): as the sequence (P10721 whole entry V560G) above, with G560V counted along it
SMILES,inhibition [1] [%],inhibition [2] [%],inhibition [3] [%],inhibition [4] [%],inhibition [5] [%],inhibition [6] [%],inhibition [7] [%],inhibition [8] [%],inhibition [9] [%],inhibition [10] [%]
CCN(CC)S(=O)(=O)c1ccc(OC)c(Nc2ncc(-c3ccccc3)o2)c1,87.8,3.78,6.46,3.41,48.3,7.63,13.6,4.39,24.8,-0.3
COc1cc2ncn(-c3cc(OCc4ccccc4C(F)(F)F)c(C(=O)N(C)C)s3)c2cc1OC,3.36,0.31,3.99,-0.65,1.38,-2.81,1.25,2.04,11.2,1.37
N#Cc1c(NC(=O)CN2CCOCC2)sc2c1CCCC2,7.99,3.63,3.93,4.93,3.32,2.47,3.82,1.87,4.64,4.93
CCn1cc(-c2ccnc3[nH]ccc23)c(-c2cccc(NC(=O)Nc3ccc(OCc4ccccc4)cc3)c2)n1,-0.41,1.35,-0.05,-1.41,-1.25,-1.87,-1.14,2.58,21.8,1.35
CC(=O)NCc1cccc(C#Cc2cncnc2Nc2ccc(OCc3cccc(F)c3)c(Cl)c2)c1,0.4,-2.07,-2.37,1.52,1.39,1.82,-0.41,0.34,1.6,1.56
COc1ccc(CNC(=O)c2ccc(-c3cc(-c4nnc(C)o4)ccc3C)cc2)cc1,6.51,-5.34,4.89,2.12,3.18,4.68,4.58,0.44,3.44,1.41
COC(=O)Nc1nc2ccc(S(=O)(=O)c3ccc(NC(=O)Nc4cc(C(F)(F)F)ccc4F)cc3)cc2[nH]1,-0.26,3.87,5.14,1.09,-0.17,-0.14,0.67,2.26,3.94,1.63
[O-][S+]1CCN(Cc2ccc(-c3ccc4ncnc(Nc5ccc(OCc6cccc(F)c6)c(Cl)c5)c4c3)o2)CC1,10.1,6.9,3.81,2.75,5.16,-2.67,-0.28,2.85,8.2,7.04
COC(=O)c1sc(-n2cnc3cc(OC)c(OC)cc32)cc1OCc1ccccc1C(F)(F)F,11.8,2.28,2.88,4.55,7.23,-0.04,2.01,4.87,32.2,5.2
CCN1CCC(CC(=O)Nc2n[nH]c3nnc(-c4cccc(F)c4F)cc23)CC1,0.38,0.53,0.47,0.27,1.83,1.48,-0.83,2.01,6.17,2.06
Nc1nc(-c2ccc(F)cc2)c(-c2ccc3ncccc3n2)s1,9.66,1.91,5.04,4.73,5.34,2.59,2.66,9.43,16.7,3.99
CC1=C(C(=O)Nc2cc(Cl)c3[nH]ncc3c2)C(c2ccc(C(F)(F)F)cc2)CC(=O)N1 (stereo not given),0.36,4.84,6.4,2.93,4.07,-1.27,-0.62,4.9,27.1,2.35
CNC(=O)c1cncc(/C=C/c2ccccc2Cl)c1,10.7,-0.76,3.85,-1.89,3.4,2.25,8.8,4.51,5.49,-0.19
Fc1ccc(-c2nn3ncccc3c2-c2ccnc(Nc3ccc4c(c3)OCCO4)n2)cc1,91.9,3.55,4.13,5.56,27.3,16.3,64.5,44.7,85.1,3.99
CCn1c(-c2nonc2N)nc2c(C#CC(C)(C)O)nc(OC[C@H](N)c3ccccc3)cc21,1.58,1.78,10,0.36,0.72,3.28,-0.5,2.85,3.65,5.32
Cc1cccc2c1NC(=O)/C2=N\Nc1ccc(S(N)(=O)=O)cc1,34.3,1.59,-1.26,6.87,7.06,2.17,6.53,1.96,2.95,2.01
NS(=O)(=O)c1ccc(N/N=C2\C(=O)Nc3ccc4ncccc4c32)cc1,90.7,5.95,23.6,10.2,69.4,3.66,36.8,5.5,30.1,2.17

SMILES,inhibition [1] [%],inhibition [2] [%],inhibition [3] [%],inhibition [4] [%],inhibition [5] [%],inhibition [6] [%],inhibition [7] [%],inhibition [8] [%],inhibition [9] [%],inhibition [10] [%]
CNC(=O)c1cc(-c2ccc(F)cc2)cc(-c2ccc(S(=O)(=O)N3CCCC3)cc2)c1N,3.53,3.32,1.27,3.02,1.68,-2.57,1.97,2.58,2.91,2.81
Fc1ccc(-c2cc(-c3c[nH]nc3-c3ccccn3)ccn2)cc1,6.81,1.94,4.27,4.29,8.03,-3.44,1.08,1.94,2.35,4.6
N#Cc1c(NC(=O)c2ccc(F)cc2)sc2c1CCCC2,5.86,-0.47,2.78,-0.92,1.72,-0.83,0.9,0.7,0.45,1.24
Nc1nc(-c2cccc(Cl)c2)c(-c2ccc3ncccc3n2)s1,7.87,1.78,8.71,4.73,6.56,-0.42,-0.36,2.31,8.23,6.27
CCOc1ccc2c(-c3ccnc(Nc4cccc(C(F)(F)F)c4)n3)cnn2n1,17.8,0.23,2.91,1.24,3.49,-1.27,0.29,2.98,7.3,2.51
COc1ccc(-c2oc3ncnc(N)c3c2-c2ccc(NC(=O)Nc3cc(C(F)(F)F)ccc3F)cc2)cc1,96,2.85,5.19,11.8,88.3,25.5,78.6,21.1,83.9,4.21
COc1cc(Nc2nccc(Nc3ccc4c(C)n[nH]c4c3)n2)cc(OC)c1OC,95.8,10.8,58.7,4.19,43.3,13.1,57.9,34.4,82.4,2.14
Fc1cccc(COc2ccc(Nc3ncnc4sc(-c5ccco5)cc34)cc2Cl)c1,6.21,3.37,6.34,2.63,3.7,-0.3,0.57,3.21,5.67,3.44
CS(=O)(=O)CCNCc1ccc(-c2ccc3ncnc(Nc4ccc(OCc5ccccc5)c(C(F)(F)F)c4)c3c2)o1,4.84,2.36,4.65,3.39,2.42,1.13,-2.89,3.56,5.95,3.91
COc1ccc(-c2cc3c(N)ncnc3o2)cc1,8.52,1.15,0.89,-0.3,-2.59,4.17,2.93,0.2,5.93,-0.7
CC(=O)Nc1cccc(C#Cc2cncnc2Nc2ccc(OCc3cccc(F)c3)c(Cl)c2)c1,2.18,1.33,0.94,0.96,-0.24,2.26,5.18,1.97,3.76,0.86
COc1ccc2[nH]c3c4[nH]c5ccc(OC)cc5c4c4c(c3c2c1)C(=O)NC4=O,79.9,31.6,75.4,6.78,44.2,3.53,31.2,4.72,21.1,37.8
CN1CCC(n2cnc(-c3ccc(F)cc3)c2-c2ccnc(Nc3ccccc3)n2)CC1,6,1.84,2.39,3.38,1.42,-1.35,4.06,4.17,20.5,2.75
Clc1ccc(-c2nn3ncccc3c2-c2ccnc(Nc3ccccc3)n2)cc1,66.9,1.51,-1.04,-3.61,9.51,3.31,39.8,13.9,60,1.38
O=S(=O)(CCNCc1ccc(-c2ccc3ncnc(Nc4ccc(OCc5cccc(F)c5)c(Cl)c4)c3c2)o1)c1ccccc1,9.57,3.44,6.21,3.42,5.36,0.27,-1.16,3.99,8.49,5.14
COc1cc(N2CCN(C(C)C)CC2)ccc1Nc1nc(Nc2ccc(F)cc2C(N)=O)c2cc[nH]c2n1,4.94,-1.16,2.56,-2.37,-1.31,-1.89,-1.36,2.34,4.79,93.5

# Source: ChEMBL document CHEMBL1961873, “Compounds: GSK PKIS; Assays: Nanosyn kinase panel” (2012)
